# Assay results as given in the supplement of paper PMC8728848.
# This excerpt belongs to a sample that is enriched for the strongest signals.
# B1: PX9961V-pdi-562-26-562 (Parabacteroides distasonis) (protein)
# chain: EIFSEITTDNYYQNSNNIYAALVNNYAKAFSTGWSDARYFLQEVTADQLMIPTRGKHGYNGGEYVRLHEHKWTVEENFVYNGWAAPFQGIALCNNTLSDFENLDFSTFKLTEETKNEYIAELRALRVWNYMFLIDFFRHVPIVTDIEEVKAQSTPLEVFNFMESELLAILPDLPKNRGVSRFDQAGVASILVRLYLNAEKWIGISKYDECEQMAQAILDGKYGEYSIDPDYRGPFRSGINGYRSKENIMEFAIKKNYFEASWLYNMWMHYQDRYSLDNDWQGWNGGNLAPSRDLYGNLYQDKLGMPFEKFPDGDIRKKAFRVISNDGDYEGFFLMGTQYKFDYEKGYGFTDEVITGTEEYNGKPLVYVDQVGRFSEGETGLAKGSHVIYGEENTGYRLIKFPWLPQSKDLFQMNSIPEIRLAEIYYSLAECKYRSGDKIGAARLLDVVRKRYYKAEDWSKFSYESNISKLTDDEFVDELGREFIGERHRRIDLIRWNRFSEGAWWDKTPDATNQDVFPIPYRALNANPLLKQTTAGF
# Experiments:
# Experiment in all cases: glycan array binding signal (z-score within array); higher = stronger binding
# Details in all cases: glycan notation: IUPAC condensed, linker removed
# [1] = target: Gal(b1-4)GlcNAc(b1-3)Gal(b1-4)[Fuc(a1-3)]GlcNAc(b1-3)Gal(b1-4)[Fuc(a1-3)]GlcNAc
# In short: (§1)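 Negative Z-scores can be read as non-binding. The Z-score is calculated within each array and then averaged across arrays of one protein sequence at different concentrations or buffers and across linkers. Arrays, 3228 in all, were curated from the Consortium for Functional Glycomics database and kept only where the protein sequence was available.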
# [2] = target: Gal(b1-4)GlcNAc(b1-3)[Fuc(a1-3)GlcNAc(b1-6)]Gal(b1-4)Glc
# In short: as §1
# Gal3S(b1-4)GlcNAc = target: Gal3S(b1-4)GlcNAc
# In short: as §1
# [3] = target: GalNAc(a1-3)GalNAc(b1-3)Gal(a1-4)Gal(b1-4)Glc
# In short: as §1
# [4] = target: GalNAc(b1-3)Gal(a1-4)Gal(b1-4)GlcNAc
# In short: as §1
# [5] = target: GlcNAc(b1-2)Man(a1-3)[GlcNAc(b1-4)][GlcNAc(b1-2)Man(a1-6)]Man(b1-4)GlcNAc(b1-4)[Fuc(a1-6)]GlcNAc
# In short: as §1
# [6] = target: GlcNAc(b1-2)[GlcNAc(b1-4)]Man(a1-3)[GlcNAc(b1-4)][GlcNAc(b1-2)Man(a1-6)]Man(b1-4)GlcNAc(b1-4)GlcNAc
# In short: as §1
# [7] = target: GlcNAc(b1-3)Gal(b1-4)GlcNAc(b1-3)[GlcNAc(b1-3)Gal(b1-4)GlcNAc(b1-3)]GalNAc
# In short: as §1
# GlcNAc(b1-3)GalNAc = target: GlcNAc(b1-3)GalNAc
# In short: as §1
# [8] = target: GlcNAc(b1-4)GlcNAc(b1-4)GlcNAc(b1-4)GlcNAc(b1-4)GlcNAc
# In short: as §1
# Man(a1-3)[Man(a1-6)]Man = target: Man(a1-3)[Man(a1-6)]Man
# In short: as §1
# Neu5Ac(a2-3)Gal = target: Neu5Ac(a2-3)Gal
# In short: as §1
# [9] = target: Neu5Ac(a2-3)Gal(b1-3)GalNAc(b1-3)Gal(a1-4)Gal(b1-4)Glc
# In short: as §1
# [10] = target: Neu5Ac(a2-3)Gal(b1-3)GlcNAc(b1-2)Man(a1-3)[GlcNAc(b1-4)][Neu5Ac(a2-3)Gal(b1-3)GlcNAc(b1-2)Man(a1-6)]Man(b1-4)GlcNAc(b1-4)GlcNAc
# In short: as §1
# [11] = target: Neu5Ac(a2-3)Gal(b1-3)[Fuc(a1-4)]GlcNAc
# In short: as §1
# [12] = target: Neu5Ac(a2-3)Gal(b1-4)GlcNAc(b1-3)Gal(b1-4)GlcNAc
# In short: as §1
# [13] = target: Neu5Ac(a2-3)Gal(b1-4)GlcNAc(b1-3)Gal(b1-4)GlcNAc(b1-3)Gal(b1-4)GlcNAc
# In short: as §1
# [14] = target: Neu5Ac(a2-3)Gal(b1-4)GlcNAc(b1-3)Gal(b1-4)GlcNAc(b1-3)GalNAc
# In short: as §1
# [15] = target: Neu5Ac(a2-3)Gal(b1-4)[Fuc(a1-3)]GlcNAc(b1-6)[Neu5Ac(a2-3)Gal(b1-3)]GalNAc
# In short: as §1
# Neu5Ac(a2-6)Gal(b1-4)Glc = target: Neu5Ac(a2-6)Gal(b1-4)Glc
# In short: as §1
# [16] = target: Neu5Ac(a2-6)Gal(b1-4)GlcNAc(b1-2)Man(a1-3)[GlcNAc(b1-4)][Neu5Ac(a2-6)Gal(b1-4)GlcNAc(b1-2)Man(a1-6)]Man(b1-4)GlcNAc(b1-4)GlcNAc
# In short: as §1
# [17] = target: Neu5Ac(a2-6)Gal(b1-4)GlcNAc(b1-2)Man(a1-3)[Man(a1-6)]Man(b1-4)GlcNAc(b1-4)GlcNAc
# In short: as §1
# [18] = target: Neu5Ac(a2-6)Gal(b1-4)GlcNAc(b1-6)[Gal(b1-3)]GalNAc
# In short: as §1
# [19] = target: Neu5Ac(a2-8)Neu5Ac(a2-3)Gal(b1-3)GalNAc(b1-4)[Neu5Ac(a2-3)]Gal(b1-4)Glc
# In short: as §1
# [20] = target: Neu5Ac(a2-8)Neu5Ac(a2-3)Gal(b1-4)GlcNAc
# In short: as §1
# [21] = target: Neu5Gc(a2-3)Gal(b1-4)GlcNAc
# In short: as §1
# [22] = target: Neu5Gc(a2-3)Gal(b1-4)GlcNAc(b1-3)Gal(b1-4)GlcNAc(b1-2)Man(a1-3)[Neu5Gc(a2-3)Gal(b1-4)GlcNAc(b1-3)Gal(b1-4)GlcNAc(b1-2)Man(a1-6)]Man(b1-4)GlcNAc(b1-4)GlcNAc
# In short: as §1
# [23] = target: Neu5Gc(b2-6)Gal(b1-4)GlcNAc
# In short: as §1
binder,measurement,setting,value
B1,glycan array binding signal (z-score),[1],-0.412
same,glycan array binding signal (z-score),[2],-0.429
same,glycan array binding signal (z-score),Gal3S(b1-4)GlcNAc,-0.447
same,glycan array binding signal (z-score),[3],-0.432
same,glycan array binding signal (z-score),[4],-0.339
same,glycan array binding signal (z-score),[5],-0.145
same,glycan array binding signal (z-score),[6],-0.324
same,glycan array binding signal (z-score),[7],-0.471
same,glycan array binding signal (z-score),GlcNAc(b1-3)GalNAc,-0.21
same,glycan array binding signal (z-score),[8],0.049
same,glycan array binding signal (z-score),Man(a1-3)[Man(a1-6)]Man,-0.443
same,glycan array binding signal (z-score),Neu5Ac(a2-3)Gal,-0.711
same,glycan array binding signal (z-score),[9],-0.516
same,glycan array binding signal (z-score),[10],0.213
same,glycan array binding signal (z-score),[11],-0.598
same,glycan array binding signal (z-score),[12],-0.53
same,glycan array binding signal (z-score),[13],-0.516
same,glycan array binding signal (z-score),[14],-0.319
same,glycan array binding signal (z-score),[15],2.66
same,glycan array binding signal (z-score),Neu5Ac(a2-6)Gal(b1-4)Glc,-0.644
same,glycan array binding signal (z-score),[16],-0.373
same,glycan array binding signal (z-score),[17],-0.231
same,glycan array binding signal (z-score),[18],-0.27
same,glycan array binding signal (z-score),[19],-0.606
same,glycan array binding signal (z-score),[20],-0.574
same,glycan array binding signal (z-score),[21],0.017
same,glycan array binding signal (z-score),[22],-0.054
same,glycan array binding signal (z-score),[23],-0.322
